Bioassay records (PubChem BioAssay)
Most compounds without a hit are left out; they make up all but 2.2% or so of the library.
aSyn UTR inh: 5' untranslated region of α-synuclein, MLPCN primary screen | alpha-synuclein 5'UTR reporter, inhibitor activity | inhibition, % (tested at 7.5 µM) | 0.82% of 300,000 active; in the data active means inhibition above about 60%; inconclusive means no clear call, values can overlap the other calls;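 further: H4 neuroglioblastoma cells stably carrying SNCA 5'UTR luciferase fusion; 0% = DMSO wells and 100% = positive control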
IEC-6 tox: kills IEC-6 intestinal cells in KLF5 counter-screen; inhibition, % at 5 µM; 0.78% of 290,000 active; IEC-6 cytotoxicity, luminescence viability; in the data active means inhibition above about 22%;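 further: 0% = plate median of test compound wells and 100% = cytotoxic reference compound wells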
APP 5UTR inh: APP translation inhibition; AID 1285; inhibition, % at 2 µM; 0.82% of 190,000 active; SH-SY5Y APP 5'UTR-luciferase reporter, luminescence;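 active means inhibition above a set limit, derived from the sample mean plus 3 SD, cut at about 45% in these data; inconclusive means one replicate passes the limit while the other fails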
BaF3 tox: counter-screen for JAK2V617F inhibitors: parental Ba/F3 viability inhibitors; CellTiter-Glo ATP luminescence; inhibition, % at 5.6 µM; 1.1% of 220,000 active;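 active means inhibition above a per-campaign cutoff, the mean inhibition of all tested compounds plus 3 SD, cut at about 27% in these data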;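 further: 0% = DMSO wells and 100% = JAK Inhibitor I control wells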
KLF5 inh: kruppel-like factor 5 inhibition; DLD-1 KLF5 promoter-luciferase reporter, luminescence; inhibition, % at 5 µM; 0.23% of 290,000 active;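 active means inhibition above a per-plate limit of that plate's mean compound inhibition plus 3 SD, cut at about 60% in these data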;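 further: 0% = DMSO wells and 100% = LY294002 at 200 µM; higher means less KLF5 promoter-driven luciferase light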
Ba/F3 V617F tox: reduce viability of Ba/F3 cells dependent on JAK2V617F; 1.1% of 220,000 active; inhibition, % at 5.6 µM; AID 1446; Ba/F3 EpoR-JAK2V617F viability, ATP luminescence;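 active means inhibition above the campaign mean plus 3 SD over all tested compounds, cut at about 24% in these data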;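 further: cytokine-independent growth of Ba/F3 cells driven by EpoR plus mutant JAK2; 0% = DMSO-treated cells and 100% = JAK inhibitor I control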
* hit, by the source's call; ? = inconclusive; . = no result shown.

SMILES | aSyn UTR inh | IEC-6 tox | APP 5UTR inh | BaF3 tox | KLF5 inh | Ba/F3 V617F tox
CCCCCCCCCCCCCCCC[n+]1ccc(/C=N/O)cc1 | . | -1 | 22 | 64* | 15 | 98*
CCc1nn2cc(-c3ccccc3)nc2s1 | 80* | 2 | -153 | 5 | -72 | -2
O=C(O)c1[nH]c2ccc([N+](=O)[O-])cc2c1-c1ccccc1 | -9 | -1 | . | 1 | 5 | -3
COc1ccc(CCCC(=O)N/N=C/c2cccc(OC)c2O)cc1C | 74* | 3 | 12 | 6 | -18 | -2
N#C/C(=C\C=C\c1ccccc1)c1nc(-c2ccc(Cl)cc2)cs1 | -12 | -1 | . | 0 | 4 | -4
O=c1c2c(nc3c(-c4cccc(Br)c4)c[nH]n13)CCCC2 | 69* | -7 | -13 | -1 | -43 | -3
COc1cc(/C=C/c2ccc3c(Br)cc(Br)c(O)c3n2)ccc1O | 65* | 1 | . | 1 | 17 | -5
CCOCCCNC(=O)C1CCCN(S(=O)(=O)c2ccc(-n3cnnn3)cc2)C1 (stereo not given) | 9 | -1 | . | . | -12 | .
O=C(NCc1ccccn1)Nc1cccc(F)c1 | -16 | -1 | . | . | -29 | .
CCOC(=O)C1(CCOc2ccccc2)CCN(Cc2ccc(O)c(OC)c2)CC1 | -38 | -1 | . | . | -2 | .
CCN1CCN(c2c(Cl)cccc2NC(=O)c2ccc([N+](=O)[O-])o2)CC1 | 79* | 0 | . | . | 5 | .
COc1cc2c(cc1NC(=O)C(C)N1CCN(S(=O)(=O)c3ccccc3[N+](=O)[O-])CC1)oc1ccccc12 (stereo not given) | -61 | 10 | 93* | 5 | -10 | -3
O=c1[nH]c(/C(Cl)=C/c2cc(Cl)ccc2O)nc2cc(Cl)ccc12 | -90 | 0 | 15 | 8 | -3 | 1
CCN(CC)c1ccc(/C=N/NC(=O)c2ccco2)c(O)c1 | 11 | 22 | . | 1 | -82 | 0
CC(=O)N[C@@H](Cc1ccc(O)cc1)CN1C(N)=NC[C@@H]1CC(C)C | -13 | 4 | . | . | -27 | .
CCc1noc(C)c1C(=O)NNC(=O)COc1ccc(C)cc1 | -4 | . | . | . | . | .
C=CCc1cc(Cl)ccc1OCCNCCCOC | 24 | -6 | 0 | 92* | -26 | 4
O=C(Nc1cnn(Cc2c(Cl)cccc2Cl)c1)C(c1ccccc1)c1ccccc1 | 13 | -7 | 78* | 7 | -28 | -1
Oc1ccc(C(=S)N2CCN(c3cccc(Cl)c3)CC2)cc1 | 14 | 6 | 1 | 4 | -12 | 4
CCC(=O)NC(c1cccs1)c1cc(Cl)c2cccnc2c1O (stereo not given) | 86* | 14 | 61* | 4 | 7 | 4
Cc1cccc(N2CCN(C(=S)Nc3ccc4nc(N5CCN(C)CC5)cc(C)c4c3)CC2)c1C | 95* | -1 | 87* | 2 | -24 | -2
CC1(C)CC(N2CCCC2)=CC(=[N+]2CCCCCC2)C1 | -2 | 30* | 2 | 71* | 1 | 99*
COC(=O)/C(=C\Nc1ccc(Oc2ccc(F)cc2F)nc1)NC(=O)c1ccccc1 | -1 | 2 | . | 36* | -12 | 0
Cc1ccc(C(=O)c2cc([N+](=O)[O-])ccc2N2CCOCC2)cc1C | 17 | 6 | 93* | 76* | 6 | 85*
CC(=O)Cn1ncc(Br)c(Br)c1=O | -87 | 102* | 97* | -3 | -33 | 5
SMILES | aSyn UTR inh | IEC-6 tox | APP 5UTR inh | BaF3 tox | KLF5 inh | Ba/F3 V617F tox
O=C(O)c1cccc(COc2ccc(CO)cc2Cl)c1 | 105* | . | . | . | . | .
CN1CCN(S(=O)(=O)c2ccc(N3CCN(S(=O)(=O)/C=C/c4ccccc4)CC3)nc2)CC1 | 0 | -1 | 11 | 47* | 3 | 1
CCOC(=O)C1(CCOc2ccccc2)CCN(Cc2ccc(O)c(Cl)c2)CC1 | 108* | -2 | . | . | -43 | .
Cc1cc([N+](=O)[O-])ccc1NC(=O)/C=C/c1cccs1 | -158 | -6 | -43 | 10 | -46 | -2
CCOc1ccc(Br)cc1CC(=O)O | 4 | -1 | -5 | 2 | -15 | 4
CN=c1scc(-c2ccccc2Br)n1/N=C/c1ccc[nH]1 | 64* | -4 | -174 | 9 | -27 | 5
CCn1c(Cc2cccs2)nnc1SCC(=O)NC(C)(C)C | 14 | 1 | -7 | 5 | 7 | 2
COc1cccc(CNC(=O)c2cc3oc4ccccc4c3n2C)c1OC | 5 | 0 | -8 | 1 | 1 | -2
COc1cc(-c2ccc(=O)[nH]n2)ccc1OC(F)F | 87* | -3 | . | -7 | -15 | -2
O=C(COc1ccc(Oc2ccccc2)cc1)NCc1cn2ccccc2n1 | 62* | 37* | 18 | 27* | 22 | 31*
O=c1[nH][nH]cc1C=Nc1cc(Cl)ccc1O | -49 | 3 | 21 | 3 | -14 | 5
CCOc1ccc(OCc2cccc(C(=O)N3CCCC3)c2)cc1 | -4 | 2 | -117 | 8 | -134 | 3
CC1CCC(C(C)C)C(OCC(O)C[N+]2(C)CCCCC2)C1 (stereo not given) | 11 | 2 | 4 | 50* | -33 | 28*
FC(F)(F)Oc1ccc(NC(=S)Nc2ccccc2N2CCOCC2)cc1 | -5 | 2 | . | -5 | -29 | -1
CC(c1ccccc1)n1c(S(=O)(=O)O)nc2ccccc21 (stereo not given) | 2 | 0 | 0 | 58* | -16 | 1
COC(=O)c1ccc2nc(-c3ccc4c(c3)OCO4)cn2c1 | 95* | -1 | -90 | 5 | -95 | 0
CN1/C(=C/C=N/n2cnnc2)C(C)(C)c2ccccc21 | 11 | 9 | 5 | 4 | -16 | 0
CN(CCCC1CCCC1)C(=O)CC1C(=O)NCCN1Cc1cccc(F)c1F (stereo not given) | 17 | -6 | . | . | 9 | .
C/C(=N\NC(=O)CSCc1ccccc1Cl)c1cc(O)ccc1O | 62* | -2 | 54* | -3 | -3 | 16
COc1cccc(C(=O)Nc2ccccc2)c1 | -122 | 2 | -45 | 5 | -44 | 3
C/C(CC(C)(C)C1CCCCC1)=N\NC(N)=S | -76 | 8 | -3 | 73* | 19 | 80*
CC(=NC1CC1)c1c(-c2ccccc2)[nH]n(-c2nc3ccccc3s2)c1=O | -33 | -2 | -6 | 5 | -47 | 0
COc1ccc(Nc2oc(COc3ccc(C)cc3)nc2C#N)cc1 | 68* | 0 | -2 | 4 | -31 | 4
COc1ccc(-c2n(CC(=O)OC3CC(C)CCC3C(C)C)c3ccccc3[n+]2C)cc1 (stereo not given) | 101* | 21 | 14 | 89* | 52 | 100*
O=C(Cc1n[nH]c(=O)c2ccccc12)OCC(=O)c1ccc(F)c(F)c1 | 1 | . | . | . | . | .
Cc1cc(C)cc(NC(=S)N=Nc2c(O)n(C)c3ccc(S(=O)(=O)N4CCOCC4)cc23)c1 | 63* | 4 | 38 | -2 | -11 | 0
CCCC(NS(=O)(=O)c1ccc(-c2ccc(=O)[nH]n2)s1)c1cccs1 (stereo not given) | 2 | -4 | . | . | 0 | .
